# Sampled rows, rich in hits. Any-hit rate of the full collection: about 19%.
# TDP1 cell noCPT – qHTS for Inhibitors of human tyrosyl-DNA phosphodiesterase 1 (TDP1): qHTS in cells in absence of CPT. AID 686978, 2013. Potency, µM (series often up to 46.2 µM), for inactives: top-dose activity change, negative = growth inhibition, most hits filed as inhibitors. 15% of 420,000 active. DT40 Tdp1-/- hTDP1 cells, no CPT, ATP luminescence, 48 h; further: potency means the concentration at half of the fitted maximal effect; nearly all actives have a fitted effect of over 55% in size
#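 Chicken DT40 Tdp1-/- cells stably complemented with human TDP1 were seeded at 400 cells/well with DMSO in place of 20 nM camptothecin. After compound pinning, cells grew at least 48 hr at 37 °C; viability read by CellTiter-Glo luminescence.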
# IL1B secr inh – qHTS for Inhibitors of Inflammasome Signaling: IL-1-beta AlphaLISA Primary Screen | THP-1 LPS/ATP IL-1B secretion, AlphaLISA, 16 h; active compounds read low | activity change, % at 57.5 µM | 4.7% of 360,000 active | AID 743279, 2014; in the data active means activity change below about -50%; inconclusive means mostly about -30% to -49%
#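 THP-1 cells pretreated 1 hr with compounds (up to 57.5 uM final), then stimulated with LPS (250 ng/mL final) plus ATP (1.25 mM final); secreted IL-1B measured by AlphaLISA after 16 hr, decreased signal indicating inhibition.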
# HT1080 IDH1KD tx – qHTS for induction of synthetic lethality in tumor cells producing 2HG: qHTS for the HT-1080-IDH1KD cell line. HT-1080 IDH1 knockdown viability, ATP luminescence, 48 h. Potency, µM (titrated, usually from 46.1 µM), inactives show at the top dose activity, negative = toxicity, actives largely listed as cytotoxic. 2% of 360,000 active. AID 686971, 2013;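 further: potency means the concentration at half of the fitted maximal effect; 0% = DMSO wells and -100% = cell-free medium wells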
#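 Knockdown cells (IDH1KD HT-1080) received compounds 2 h after plating at 750 cells/well and were kept 48 h at 37 °C in 5% FBS RPMI. A CellTiter-Glo luminescence read gave % activity for curve fitting.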
# HT1080-NT tox – qHTS for induction of synthetic lethality in tumor cells producing 2HG: qHTS for the HT-1080-NT fibrosarcoma cell line | HT-1080-NT fibrosarcoma viability, CellTiter-Glo ATP luminescence, 48 h | Potency, µM (doses to about 46.1 µM), inactives show top-dose activity, negative = less viability, hits mostly cytotoxic | 1.6% of 360,000 active | AID 686970, 2013;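 further: NT is the 2HG producing partner of a matched IDH1 knockdown line; potency means the concentration at half of the fitted maximal effect; 0% = DMSO-treated cells and -100% = media-only wells without cells; nearly all actives have a fitted effect of over 55% in size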
#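 Fibrosarcoma NT cells, 750 per well in 5% FBS RPMI, were exposed to compound for 48 hours. Viability: CellTiter-Glo luminescence.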
# DT40 TDP1 CPT – qHTS for Inhibitors of human tyrosyl-DNA phosphodiesterase 1 (TDP1): qHTS in cells in presence of CPT; AID 686979, 2013; Potency, µM (top dose mostly 46.2 µM), inactives show top-dose activity change, negative = growth inhibition, actives largely listed as inhibitors; chicken DT40 Tdp1-/-;hTDP1 cells + 20 nM CPT, ATP luminescence, 48 h; 12% of 420,000 active; further: potency means the concentration at half of the fitted maximal effect; nearly all actives have a fitted effect of over 55% in size
#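 Cell growth measured by CellTiter-Glo luminescence after a minimum 48 h, 37 C compound exposure with 20 nM CPT in Tdp1-knockout DT40 cells stably expressing hTDP1, seeded 400/well; qHTS titration format.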
# Starred values were filed as active, the others as inactive; ? = inconclusive; . = no result given; [ ] = another dose, or the depositor's remark. Unless noted, the call rests on the fitted dose curve; in most records, active means well fitted curve in the direction sought with a large enough effect; inconclusive means small, poorly fitted or top-dose-only effect, or another doubt; inactive means no such curve, though single readings can be large; an effect the other way counts as inactive or inconclusive. Unless noted, on the % scale 0 is the no-effect control and ±100 the full control effect.
SMILES,TDP1 cell noCPT,IL1B secr inh,HT1080 IDH1KD tx,HT1080-NT tox,DT40 TDP1 CPT
CC(C)CCn1c(=O)c2sccc2n2c(CCCC(=O)NCCc3ccccc3)nnc12,15µM*,.,.,.,15µM*
CCc1ccccc1NC(=O)NCc1ccc2c(c1)CCN2C(=O)c1ccccc1,23µM*,.,.,.,?
Cc1c(Cl)cccc1N1C(=O)CC(NNC(=O)c2ccc3c(c2)OCO3)C1=O (stereo unspecified),4%,0,0%,4%[9.24 µM],-20%
CCOC(=O)C1=C(C)N=c2s/c(=C\c3ccc(C(=O)O)cc3)c(=O)n2C1c1ccc(OC)cc1OC (stereo unspecified),?,-11,0%,-2%,?
CC(NC(=O)c1cc2c(=O)n(C)c3ccccc3c2n1C)c1ccc2c(c1)OCCO2 (stereo unspecified),13µM*,13,8%,14%,29µM*
Cc1cc(/C=C2\SC(=O)N(C)C2=O)c(C)n1-c1ccc(O)cc1,21µM*,6,-5%,3%,?
Cc1ccccc1OCc1nnc(SCC(=O)Nc2ccc3nc(SCC(=O)Nc4ccccc4)sc3c2)n1C,15µM*,27,?,-15%,?
CCOC(=O)C1CCN(C(=O)c2ccc(S(=O)(=O)Nc3ccccc3Cl)cc2)CC1,12µM*,?,-12%,-6%,?
COc1ccc(C(OCC(O)CN(C)C2CCCCC2)c2ccc(OC)cc2)cc1 (stereo unspecified),?,-71*,?,?,16µM*
COc1ccc2nc(NC(=O)CSC3=NCCS3)sc2c1,?,-58*,?,-25%,?
Cc1ccc(-n2ncc(C(=O)Nc3ccc4c(c3)OCO4)c2C2CCN(C(=O)OC(C)(C)C)CC2)c(C)c1,29µM*,.,.,.,?
Cc1cc(C([O-])=C(C(=S)Nc2ccc(F)cc2)[n+]2ccccc2)c(C)n1-c1ccc(F)cc1,21µM*,-19,-2%,-1%,26µM*
COc1cccc2cc(-c3csc(CCn4nc(C)cc4C)n3)c(=O)oc12,23µM*,-5,-12%,-7%,?
Cc1nn(Cc2ccccc2)c(C)c1C(=O)NCC(c1cccs1)N1CCOCC1 (stereo unspecified),?,-3,3%,1%,?
CCOC(=O)N1CCc2c(sc3nc(SC(C)C)n(N)c(=O)c23)C1,23µM*,-23,-17%,-9%,9.2µM*
Cc1ccc(CCNC(=O)CCCn2c(=O)c3cccn3c3ccc(F)cc32)cc1,16µM*,.,.,.,?
Fc1ccc(/C=N/n2c(C3CCCCC3)n[nH]c2=S)cc1,0%,-2,10%,11%,0%
CC(C)(C)NC(=O)NC(=O)COC(=O)Cc1c(Cl)cccc1Cl,-28%,-54*,0%,-16%,-1%
CC(NC(=O)C1CC1)c1nnc2n1CCN(Cc1cccc(F)c1F)CC2 (stereo unspecified),-2%,.,.,.,-2%
CCn1c(=O)c([N+](=O)[O-])c(Cl)c2ccccc21,2.6µM*,-96*,3.7µM*,?,2.9µM*
Cc1cccc(C(=O)NNC(=S)NC(=O)c2ccccc2)c1,21µM*,?,?,?,18µM*
COc1cc(/C=N/NC(N)=O)cc([N+](=O)[O-])c1O,-29%,1,-9%,-5%,5%
Cc1c(NC(=O)CC(=O)Nc2c(C)n(C)n(-c3ccccc3)c2=O)c(=O)n(-c2ccccc2)n1C,-11%,12,0%,0%,-12%
O=C(CCCCn1c(=O)c2ccccc2n(Cc2ccccc2F)c1=O)NCc1ccccc1Cl,5.2µM*,.,.,.,8.2µM*
CCCC(=O)NC(=S)Nc1ccc(S(=O)(=O)Nc2ccc(OCC)cc2)cc1,?,8,23µM*,4.6µM*,12µM*
SMILES,TDP1 cell noCPT,IL1B secr inh,HT1080 IDH1KD tx,HT1080-NT tox,DT40 TDP1 CPT
C[C@@H]1CN([C@@H](C)CO)C(=O)c2cc(NS(C)(=O)=O)ccc2O[C@H]1CN(C)Cc1ccc(Oc2ccccc2)cc1,?,?,-30%,-27%,?
COc1cc2c3c(c1)c(C1=NC(=S)NC1=O)c(O)n3C(C)(C)C=C2C,-13%,-16,25%,11%,-26%
COc1ccccc1Nc1nc(N)nc(CSC(=S)N2CCCCC2)n1,13µM*,-9,2%,-8%,8.2µM*
CCOC(=O)CSc1nc2ccsc2c(=O)n1C1CCN(C(=O)OCC)CC1,?,-12,-13%,-11%[9.24 µM],?
CC(C(=O)Nc1ccccc1)N(c1cccc(Cl)c1)S(C)(=O)=O (stereo unspecified),-7%,-11,6%,23%,-8%
CCc1nnc(NC(=O)CSc2ccc(-c3ccc(-n4cccn4)cc3)nn2)s1,-17%,3,5%,2%,-19%
O=C1c2ccccc2C(Nc2ccc(F)c(Cl)c2)N1c1ccccn1 (stereo unspecified),?,-13,-18%,0%,16µM*
CC1=C(C(=O)Nc2ccc(Cl)cc2)C(c2ccccc2C)n2ncc(C(=O)Nc3ccc(C)cc3)c2N1 (stereo unspecified),7.3µM*,.,.,.,7.3µM*
COc1ccc([C@H]2CC(=O)C[C@@H](CCn3cccn3)O2)cc1,-9%,40,19%,9%,-4%
Cc1nn(-c2ccc(F)cc2)c(C)c1CNC(=O)c1ccc(-n2cc(NC(=O)c3ccoc3)cn2)cc1,12µM*,.,.,.,-15%[9.04 µM]
CCN(CC)CCCNCC(=O)Nc1ccc2c(c1)CCC2,-26%,-2,-19%,-24%,-22%
CCc1nc(Nc2cccc(O)c2)c2oc3ccccc3c2n1,26µM*,?,?,?,?
COCCNC(=S)N1CCC(C(=O)c2ccc(Cl)cc2)CC1,?,16,-2%,-1%,?
CC(=O)c1cn(CC(=O)Nc2ccccc2F)c2ccccc12,12µM*,21,-6%,-2%,18µM*
Cc1c(C(=O)c2no[n+]([O-])c2C(=O)c2cnn(C)c2C)cnn1C,3.7µM*,12,?,?,2.6µM*
CCN(CC)C(=O)CN1C(=O)COc2ccc(S(=O)(=O)N3CCOCC3)cc21,0%,.,.,.,4%
Cc1ccc(NC(=S)N/N=C/c2c(C)[nH]c3ccccc23)cc1,29µM*,-1,?,?,?
Cc1ccc(S(=O)(=O)/N=C(/Nc2ccc([N+](=O)[O-])cc2[N+](=O)[O-])c2ccccc2)cc1,?,-67*,0%,-17%,?
COc1ccccc1N1CCN(C2CCCN(C(=O)c3csc(C)n3)C2)CC1 (stereo unspecified),?,9,2%,-1%,-4%

# Compound activity: PubChem, National Center for Advancing Translational Sciences (NCATS)
